Assay results from PubChem BioAssay (NCATS).
Inconclusive results are not listed. Active and inactive are the calls of the source. Unless noted, calls follow the shape of the dose curve; as a rule, active = well fitted curve in the direction sought with a large enough effect; inconclusive = small, poorly fitted or top-dose-only effect, or another doubt; inactive = no such curve, though single readings can be large; an effect the other way counts as inactive or inconclusive.

Assays:
[1] = OV-KATE Cancer Cell Toxicity qHTS against the NCATS CANVASS Library (AID 1347345); also: potency is read from the fitted curve at half-maximal effect
Procedure, shortened: (§1)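 Following a 4 h pre-incubation of 1000 seeded cells, compounds were pinned in an 11-pnt dilution series and left for 72 h; viability then came from CellTiter-Glo.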

[2] = HPAF-II Cancer Cell Toxicity qHTS against the NCATS CANVASS Library (AID 1347346); also: nearly all actives have a fitted effect of over 55% in size; also: potency is read from the fitted curve at half-maximal effect
Procedure, shortened: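 Cytotoxicity in HPAF-II pancreatic cancer cells: 72 h treatment across 11 concentrations, ATP-based CellTiter-Glo luminescence endpoint.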

[3] = Panc-1005 Cancer Cell Toxicity qHTS against the NCATS CANVASS Library (AID 1347349); also: nearly all actives have a fitted effect of over 60% in size; also: potency is read from the fitted curve at half-maximal effect
Procedure, shortened: as §1

[4] = COV-362 Cancer Cell Toxicity qHTS against the NCATS CANVASS Library (AID 1347352); also: potency is read from the fitted curve at half-maximal effect
Procedure, shortened: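 qHTS cytotoxicity: compounds tested in 11 concentrations on 1000 seeded cells per well over 72 h; bortezomib served as control; signal from CellTiter-Glo luminescence.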

[5] = HPAF-II 24hr Apoptosis Induction qHTS against the NCATS CANVASS Library (AID 1347356); also: 0% is about no effect
Procedure, shortened: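 Apoptosis induction in HPAF-II pancreatic cancer cells is measured as caspase-3/7 luminescence after a 24-hour exposure to compounds.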

[6] = HPAF-II 12hr Apoptosis Induction qHTS against the NCATS CANVASS Library (AID 1347358); also: 0% is about no effect
Procedure, shortened: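 Apoptosis in HPAF-II pancreatic cancer cells is scored as caspase 3/7 luminescence following a 12-hour exposure to an 11-point compound series.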

[7] = HEK293 24hr Apoptosis Induction qHTS against the NCATS CANVASS Library (AID 1347359); also: 0% is about no effect
Procedure, shortened: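 HEK293 cells, 500 per well, exposed to an 11-point compound series for 24 hours at 37 degrees C. Caspase 3/7 activity read by Caspase-Glo luminescence (DEVD substrate) after 15 min at room temperature.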

[8] = target: Glucocorticoid receptor (Homo sapiens) (UniProt P04150); test: GR-GFP Redistribution (AID 450;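 active = compounds whose dose series gives a full or clear partial fitted curve of increased nuclear translocation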; also: potency is read from the fitted curve at half-maximal effect); conditions: U2OS GR-GFP nuclear translocation, laser cytometry, 2 h
[9] = target: Glucocorticoid receptor (Homo sapiens) (UniProt P04150); test: GR-EFC Redistribution (AID 451; calls by dose curve; also: potency is read from the fitted curve at half-maximal effect); conditions: CHO-K1 GR-EFC translocation, beta-gal luminescence, 2 h
Procedure, shortened: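 CHO-K1 cells expressing nuclear EA and GR-ED fragments of b-gal; compounds titrated up to 46 uM final, 2 h at 37 C. GR nuclear translocation read as complemented b-gal luminescence after 1 h RT detection.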

[10] = qHTS Assay for Lipid Storage Modulators (AID 1519; calls by dose curve; as to activity change, negative = inhibition: % is scaled to controls: 0 for no effect and ±100 for the full control effect); conditions: Drosophila S3 cells, BODIPY lipid droplet/cell ratio, laser cytometry, cells loaded with oleic acid; for activity change, negative = inhibition: at 57.5 µM (top of the series)
Procedure, shortened: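 Cells seeded at 5,000 per well were treated with compounds over a concentration series and loaded with oleic acid (400 uM, as added). Lipid droplet fluorescence (488 nm excitation, 500-530 nm channel) was read by laser-scanning cytometry and normalized to 20 uM Triacsin C.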

[11] = target: DNA dC->dU-editing enzyme APOBEC-3G (Homo sapiens) (UniProt Q9HC16); test: qHTS for inhibitors of Vif-A3G interactions: Validation (AID 588379); also: 0% is about no effect
Procedure, shortened: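 HeLa cells stably expressing Vif and A3G-eYFP, 700 cells/well, incubated overnight at 37 deg C, then exposed to compound overnight at 37 deg C. Inhibition of Vif-mediated degradation read as increased yellow fluorescence (Ex 488/Em 500-530) by laser-scanning cytometry.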

[12] = tested on: Zika virus NS2B-NS3 protease; test: Primary screen GU AMC qHTS for Zika virus inhibitors (AID 1347154);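 also: 0% = no-inhibitor control and -100% = no-enzyme control; nearly all actives have a fitted effect of over 70% in size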
Procedure, shortened: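 Unlinked Zika NS2B hydrophilic domain–NS3 protease complex at 25 nM in 10 mM Tris-HCl pH 8.0, 0.01% Tween 20, with an AMC peptide substrate. Fluorescence change (340/450 nm) over 15 min at room temperature, normalized to controls, fitted to 4-parameter Hill.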

[13] = AP1 Signaling Pathway (AID 357; active = well fitted curve in either direction with a large enough effect, not every such curve was filed as active;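 also: ME-180 reporter cells stimulated with EGF at its EC50 level; % is scaled to controls: 0 for no effect and ±100 for the full control effect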)
Procedure, shortened: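 Read-out was the 460nm/530nm emission ratio (excitation 405nm) after CCF4 loading for 2.5 hours at room temperature. Cells carried an AP-1-driven beta-lactamase reporter, were stimulated with EC50 EGF plus compound for 5 hours, and AC50 values came from titrations.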

[14] = target: Cytochrome P450 1A2 (Homo sapiens) (UniProt P05177); test: p450-cyp1a2 (AID 410; calls by dose curve; also: potency is read from the fitted curve at half-maximal effect;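 as to activity change, negative = inhibition: -100% = full effect of reference inhibitor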)
Procedure, shortened: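 Inhibition was calculated relative to 57 uM furafylline (full inhibition). The reaction used human CYP1A2 at 20nM with Luciferin-ME at its Km, 100uM, driven by an NADPH-regenerating system for 60 min at room temperature.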

[15] = target: Mitogen-activated protein kinase 10 (Mus musculus) (UniProt Q61831); test: JNK3 AlphaScreen Assay (AID 530; active = well fitted curve in either direction with a large enough effect, not every such curve was filed as active;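 also: kinase came from lysate of stimulated human HepG2 cells; signal reports phosphorylation of biotinylated GST-cJun 1-79 at Ser73 with 10 µM ATP; % is scaled to controls: 0 for no effect and ±100 for the full control effect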)
Procedure, shortened: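 qHTS format: compounds tested as titrations against IL-1beta/TNF-alpha-activated HepG2 lysate JNK3 with biotin-GST-cJun substrate and 10 uM ATP at room temperature. Loss of anti-phospho-cJun AlphaScreen signal indicates inhibition.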

[16] = target: 3',5'-cyclic-AMP phosphodiesterase 4B (Homo sapiens) (UniProt Q07343); test: qHTS Assay for Inhibitors of PDE-IV (AID 607; active = well fitted activation curve with a large enough effect in the main read-out, with a control signal flat, not every such curve was filed as active; also: % of control where 0% means no effect)
Procedure, shortened: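 Cell-based read-out of cAMP via a modified cyclic nucleotide-gated channel and membrane potential dye (535/590 nm) in HEK293 cells expressing PDE4 endogenously. Compounds tested up to 22.9 uM final; 100 uM RO 20-1724 reference.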

[17] = target: Cytochrome P450 3A4 (Homo sapiens) (UniProt P08684); test: qHTS Assay for Activators of Cytochrome P450 3A4 (AID 885); also: nearly all actives have a fitted effect of over 65% in size
Procedure, shortened: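 Signal was normalized against complete inhibition by 57 uM ketoconazole. The reaction used 20nM CYP3A4 with 25uM Luciferin-PPXE, 10-min compound preincubation and a 60-min NADPH-supported step at RT.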

[18] = target: Cytochrome P450 2D6 (Homo sapiens) (UniProt P10635); test: qHTS Assay for Inhibitors and Substrates of Cytochrome P450 2D6 (AID 891); also: potency is read from the fitted curve at half-maximal effect; nearly all actives have a fitted effect of over 60% in size
Procedure, shortened: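 Human CYP2D6 (5 nM) with 30 uM Luciferin-ME EGE (at Km) in 100 mM KPO4, compound preincubated 10 min, then NADPH regeneration system for 60 min at room temperature. Luciferin read by luminescence; normalized to 1.43 uM quinidine.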

[19] = target: Ubiquitin carboxyl-terminal hydrolase 1 (Homo sapiens) (UniProt O94782); test: Inhibitors of USP1/UAF1: Pilot qHTS (AID 504865);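 also: rhodamine fluorescence freed from ubiquitin-rhodamine substrate followed over time; top concentration of the series differs between compounds; % is scaled to controls: 0 for no effect and ±100 for the full control effect; nearly all actives have a fitted effect of over 35% in size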
Procedure, shortened: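 1nM USP1/UAF1 + cpd, 15 min RT; start w/ Ub-Rho 150nM final; kinetic FL 480/540 nm, 6 reads q60 s. Buffer 50mM HEPES pH 7.8, 0.5mM EDTA, 1mM TCEP, 0.01% Tween-20, 0.1 mg/ml BSA.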

[20] = Primary qHTS for small molecule stabilizers of the endoplasmic reticulum resident proteome: Secreted ER Calcium Modulated Protein (SERCaMP) assay (AID 1508630); also: % is scaled to controls: 0 for no effect and ±100 for the full control effect
Procedure, shortened: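 GLuc-SERCaMP-expressing SH-SY5Y cells, pretreated 16 h with compound, are challenged with thapsigargin to empty ER calcium stores; after 4 h, coelenterazine is added directly to the medium and luminescence is imaged.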

[21] = measured here: cell count channel max response
[22] = measured here: lipid channel max response

Chain of Glucocorticoid receptor (Homo sapiens) (P04150 whole entry, looked up, the tested form may be a part): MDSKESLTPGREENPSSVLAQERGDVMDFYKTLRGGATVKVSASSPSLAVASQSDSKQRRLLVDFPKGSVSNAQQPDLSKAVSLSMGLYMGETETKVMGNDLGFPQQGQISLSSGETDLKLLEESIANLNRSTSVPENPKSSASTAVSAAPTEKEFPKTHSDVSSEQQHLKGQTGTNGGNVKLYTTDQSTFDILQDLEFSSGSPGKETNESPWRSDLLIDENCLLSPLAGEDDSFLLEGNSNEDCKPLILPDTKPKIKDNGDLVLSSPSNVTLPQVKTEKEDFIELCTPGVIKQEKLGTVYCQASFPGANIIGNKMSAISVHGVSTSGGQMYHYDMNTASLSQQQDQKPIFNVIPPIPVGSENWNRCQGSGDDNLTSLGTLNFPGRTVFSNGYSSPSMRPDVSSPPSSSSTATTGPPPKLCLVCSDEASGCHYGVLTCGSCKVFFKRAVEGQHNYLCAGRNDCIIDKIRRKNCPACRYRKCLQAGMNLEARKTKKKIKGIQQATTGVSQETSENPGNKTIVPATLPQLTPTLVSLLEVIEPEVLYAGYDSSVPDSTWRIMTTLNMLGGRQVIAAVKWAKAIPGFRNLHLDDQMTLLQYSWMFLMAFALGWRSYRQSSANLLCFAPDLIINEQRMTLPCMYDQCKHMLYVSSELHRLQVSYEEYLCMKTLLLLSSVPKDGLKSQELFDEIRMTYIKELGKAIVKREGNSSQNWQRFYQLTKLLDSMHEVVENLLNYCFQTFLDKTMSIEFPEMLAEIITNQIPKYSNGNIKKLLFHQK
Chain of Cytochrome P450 1A2 (Homo sapiens) (P05177 whole entry, looked up): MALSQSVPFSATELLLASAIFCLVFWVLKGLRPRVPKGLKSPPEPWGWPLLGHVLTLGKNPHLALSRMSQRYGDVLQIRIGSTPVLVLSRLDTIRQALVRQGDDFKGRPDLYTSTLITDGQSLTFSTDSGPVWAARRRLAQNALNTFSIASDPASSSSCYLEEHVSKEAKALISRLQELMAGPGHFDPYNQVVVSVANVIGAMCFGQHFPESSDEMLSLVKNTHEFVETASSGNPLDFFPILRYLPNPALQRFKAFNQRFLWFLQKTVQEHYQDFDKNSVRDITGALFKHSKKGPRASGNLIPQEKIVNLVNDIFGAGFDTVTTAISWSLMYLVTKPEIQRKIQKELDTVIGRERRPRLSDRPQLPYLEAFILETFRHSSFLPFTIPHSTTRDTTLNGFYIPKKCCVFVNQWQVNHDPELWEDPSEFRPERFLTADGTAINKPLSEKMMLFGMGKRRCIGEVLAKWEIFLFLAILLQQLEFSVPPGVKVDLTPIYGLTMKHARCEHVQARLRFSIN
Chain of Cytochrome P450 2D6 (Homo sapiens) (P10635 whole entry, looked up): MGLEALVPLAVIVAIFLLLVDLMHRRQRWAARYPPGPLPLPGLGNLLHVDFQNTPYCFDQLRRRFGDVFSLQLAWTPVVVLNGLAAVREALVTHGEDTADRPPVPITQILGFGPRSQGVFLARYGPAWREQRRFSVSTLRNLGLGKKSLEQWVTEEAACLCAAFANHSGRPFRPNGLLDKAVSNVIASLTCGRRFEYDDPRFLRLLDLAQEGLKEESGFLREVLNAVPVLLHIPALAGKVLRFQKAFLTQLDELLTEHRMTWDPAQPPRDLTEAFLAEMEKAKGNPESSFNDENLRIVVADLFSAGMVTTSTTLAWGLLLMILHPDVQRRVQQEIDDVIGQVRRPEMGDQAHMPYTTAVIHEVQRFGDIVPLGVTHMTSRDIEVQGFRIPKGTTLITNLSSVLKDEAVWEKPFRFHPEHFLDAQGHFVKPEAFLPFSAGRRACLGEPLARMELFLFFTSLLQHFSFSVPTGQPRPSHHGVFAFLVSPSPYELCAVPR
Chain of 3',5'-cyclic-AMP phosphodiesterase 4B (Homo sapiens) (Q07343 whole entry, looked up): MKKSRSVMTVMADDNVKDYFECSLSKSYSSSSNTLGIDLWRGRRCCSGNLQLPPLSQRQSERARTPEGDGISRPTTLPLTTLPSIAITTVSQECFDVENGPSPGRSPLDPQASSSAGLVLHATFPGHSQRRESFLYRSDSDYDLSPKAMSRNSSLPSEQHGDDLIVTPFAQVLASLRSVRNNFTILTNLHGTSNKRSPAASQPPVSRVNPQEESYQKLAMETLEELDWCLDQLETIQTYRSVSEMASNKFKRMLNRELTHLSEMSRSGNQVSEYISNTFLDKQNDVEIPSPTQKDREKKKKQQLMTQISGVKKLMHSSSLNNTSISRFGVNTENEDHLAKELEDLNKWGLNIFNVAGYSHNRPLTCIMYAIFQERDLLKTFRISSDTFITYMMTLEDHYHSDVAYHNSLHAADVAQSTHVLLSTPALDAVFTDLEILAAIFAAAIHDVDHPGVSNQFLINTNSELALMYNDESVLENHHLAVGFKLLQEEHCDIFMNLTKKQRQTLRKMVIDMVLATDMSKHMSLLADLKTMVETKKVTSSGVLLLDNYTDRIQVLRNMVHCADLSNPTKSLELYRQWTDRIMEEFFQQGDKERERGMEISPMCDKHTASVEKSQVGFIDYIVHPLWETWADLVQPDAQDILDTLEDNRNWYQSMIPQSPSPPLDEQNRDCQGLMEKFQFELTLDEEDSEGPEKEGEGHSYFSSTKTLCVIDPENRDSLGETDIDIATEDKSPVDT
Chain of Ubiquitin carboxyl-terminal hydrolase 1 (Homo sapiens) (O94782 whole entry, looked up): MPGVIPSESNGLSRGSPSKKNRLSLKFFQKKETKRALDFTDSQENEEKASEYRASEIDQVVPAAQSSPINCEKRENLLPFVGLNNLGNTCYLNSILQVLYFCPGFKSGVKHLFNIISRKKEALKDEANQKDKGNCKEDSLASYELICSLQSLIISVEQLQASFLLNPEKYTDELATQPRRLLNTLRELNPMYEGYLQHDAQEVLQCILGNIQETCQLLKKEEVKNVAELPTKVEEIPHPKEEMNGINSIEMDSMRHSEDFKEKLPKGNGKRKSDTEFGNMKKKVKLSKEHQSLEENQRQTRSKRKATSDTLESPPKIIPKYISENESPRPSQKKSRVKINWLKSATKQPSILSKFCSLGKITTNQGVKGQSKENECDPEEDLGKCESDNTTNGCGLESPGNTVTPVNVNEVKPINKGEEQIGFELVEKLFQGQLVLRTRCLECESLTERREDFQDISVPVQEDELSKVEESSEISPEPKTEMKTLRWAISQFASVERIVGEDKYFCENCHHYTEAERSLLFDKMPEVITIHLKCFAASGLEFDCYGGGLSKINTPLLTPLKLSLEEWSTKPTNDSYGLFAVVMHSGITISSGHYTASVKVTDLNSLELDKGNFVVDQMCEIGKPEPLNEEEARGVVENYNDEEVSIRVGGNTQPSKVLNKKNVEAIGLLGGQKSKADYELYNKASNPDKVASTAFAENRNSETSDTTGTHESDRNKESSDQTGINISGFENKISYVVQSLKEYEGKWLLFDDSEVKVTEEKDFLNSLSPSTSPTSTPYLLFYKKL
Chain of DNA dC->dU-editing enzyme APOBEC-3G (Homo sapiens) (Q9HC16 whole entry, looked up): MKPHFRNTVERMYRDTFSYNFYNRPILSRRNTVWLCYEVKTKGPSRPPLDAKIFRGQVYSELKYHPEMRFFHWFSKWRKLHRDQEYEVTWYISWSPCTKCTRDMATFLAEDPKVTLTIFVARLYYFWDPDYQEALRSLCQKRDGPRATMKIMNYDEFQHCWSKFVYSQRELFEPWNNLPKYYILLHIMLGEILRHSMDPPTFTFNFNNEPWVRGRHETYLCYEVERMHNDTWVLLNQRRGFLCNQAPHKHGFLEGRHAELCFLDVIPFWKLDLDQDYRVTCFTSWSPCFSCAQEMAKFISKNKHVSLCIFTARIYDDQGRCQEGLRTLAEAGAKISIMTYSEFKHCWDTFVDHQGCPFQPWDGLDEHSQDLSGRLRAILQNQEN
Chain of Cytochrome P450 3A4 (Homo sapiens) (P08684 whole entry, looked up): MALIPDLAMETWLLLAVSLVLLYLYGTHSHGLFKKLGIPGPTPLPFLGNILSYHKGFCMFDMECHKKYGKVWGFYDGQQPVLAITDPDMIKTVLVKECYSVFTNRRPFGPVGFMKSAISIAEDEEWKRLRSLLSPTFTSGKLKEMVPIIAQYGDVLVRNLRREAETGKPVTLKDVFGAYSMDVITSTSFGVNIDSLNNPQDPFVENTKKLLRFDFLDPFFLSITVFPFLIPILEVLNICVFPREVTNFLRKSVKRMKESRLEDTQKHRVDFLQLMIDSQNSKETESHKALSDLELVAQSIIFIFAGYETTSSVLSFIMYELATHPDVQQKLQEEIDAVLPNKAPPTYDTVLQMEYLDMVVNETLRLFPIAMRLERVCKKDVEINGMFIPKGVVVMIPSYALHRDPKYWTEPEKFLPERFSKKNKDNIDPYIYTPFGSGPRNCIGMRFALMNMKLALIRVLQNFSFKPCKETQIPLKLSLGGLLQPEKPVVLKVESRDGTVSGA

COC(=O)C1=C2Nc3ccccc3[C@@]23CCN2CC(C(C)=O)C1C[C@H]23 (stereo not given in full)
active: Potency [2] 9.43 µM
inactive: Potency [1] | Potency [3] | Potency [4] | outcome [5] | outcome [6] | Potency [7]

CCCCC[C@@H]1OC(=O)[C@@H](C)N(C)C(=O)[C@H](CCCCC)OC(=O)C(C)N(C)C(=O)[C@H](CCCCC)OC(=O)[C@@H](C)N(C)C(=O)[C@H](CCCCC)OC(=O)C(C)N(C)C1=O (stereo not given in full)
inactive: outcome [5] | outcome [6] | Potency [7]
active: Potency [1] 8.38 µM | Potency [2] 6.68 µM | Potency [3] 8.41 µM | Potency [4] 9.41 µM

CNCCc1ccccc1
inactive: Potency [1] | Potency [2] | Potency [3] | Potency [4] | outcome [5] | outcome [6] | Potency [7]

CC(C)(c1ccc(OC[C@@H]2CO2)cc1)c1ccc(OC[C@H]2CO2)cc1
20.3%: max response [10, 22]
inactive: Potency [8] > 46 µM | Potency [9] > 46 µM | activity change, negative = inhibition [10] 4.02% | Potency [11] | Potency [12]
20.1%: max response [10, 21]

Oc1ccc2c3c1O[C@H]1c4oc5ccccc5c4C[C@]4(O)[C@H](C2)N(CC2CC2)CC[C@@]314
inactive: outcome [13] | Potency [14] | Potency [8] > 46 µM | Potency [9] > 46 µM | outcome [15] | Potency [16] | Potency [17] | Potency [11] | Potency [12]
active: Potency [18] 1.26 µM

CC(C)[C@@]1(NC(=O)[C@H]2CC3c4cccc5[nH]cc(c45)C[C@H]3N(C)C2)O[C@@]2(O)C3CCCN3C(=O)[C@@H](Cc3ccccc3)N2C1=O (stereo not given in full)
inactive: Potency [12]

Oc1ccc2c3c1O[C@H]1c4c(c5ccccc5n4Cc4ccccc4)C[C@]4(O)[C@H](C2)N(CC2CC2)CC[C@@]314
active: Potency [14] 31.6 µM
inactive: Potency [8] > 46 µM | Potency [9] > 46 µM | outcome [15] | Potency [16] | Potency [17] | Potency [11] | Potency [12]

N[C@H](Cc1o[nH]c(=O)c1Cl)C(=O)O
active: Potency [18] 0.158 µM
inactive: Potency [14] | Potency [8] > 46 µM | Potency [9] > 46 µM | outcome [15] | Potency [16] | activity change, negative = inhibition [10] -0.357% | Potency [19] | Potency [11] | Potency [12]
4.87%: max response [10, 22]
4.55%: max response [10, 21]

CN(C)c1ccc(/C=C2\CCCN=C2c2cccnc2)cc1
inactive: Potency [17] | Potency [12]

CCC(=O)CCCCC[C@@H]1NC(=O)[C@H]2CCCCN2C(=O)[C@H]([C@@H](C)CC)NC(=O)[C@H](Cc2cn(OC)c3ccccc23)NC1=O
inactive: outcome [5] | outcome [6] | Potency [7]
active: Potency [1] 4.72 µM | Potency [2] 0.841 µM | Potency [3] 0.668 µM | Potency [4] 16.7 µM

C(=C/c1ccccc1)/CN1CCN(CCOC(c2ccccc2)c2ccccc2)CC1
active: Potency [14] 20 µM | Potency [18] 5.01 µM
inactive: Potency [9] > 46 µM | outcome [15] | Potency [11] | Potency [12]

O=C(O)c1ccccc1-c1c2cc(Br)c(=O)cc-2oc2[c]([Hg])c(O)c(Br)cc12
active: Potency [14] 15.8 µM
inactive: outcome [13] | Potency [9] > 20.6 µM | outcome [15] | Potency [17] | Potency [19]

CCNC(=O)[C@@H]1O[C@@H](n2cnc3c(N)ncnc32)[C@H](O)[C@H]1O
-10.6%: max response [10, 22]
inactive: Potency [14] | Potency [8] > 46 µM | Potency [9] > 46 µM | activity change, negative = inhibition [10] 0.939% | Potency [19] | Potency [11] | Potency [12]
-12.5%: max response [10, 21]

NC(=NCc1ccc(Cl)cc1)SCCCc1cnc[nH]1
inactive: Potency [8] > 46 µM | Potency [9] > 46 µM | outcome [15] | Potency [17] | Potency [11] | Potency [12]

N#CC(C#N)=NNc1ccc(OC(F)(F)F)cc1
inactive: Potency [17] | Potency [12] | Potency [20]

Cc1c(C(=O)c2ccc3ccccc3c2)c2cccc3c2n1[C@H](CN1CCOCC1)CO3
inactive: Potency [14] | Potency [9] > 46 µM | Potency [17] | Potency [11] | Potency [12]

CCOC(=O)c1ncn2c1CN(C)C(=O)c1cc(N=[N+]=[N-])ccc1-2
inactive: Potency [12] | Potency [20]
